The text below walks through data of the supplement of paper PMC11732987, “Enantioselective OTUD7B fragment discovery through chemoproteomics screening and high-throughput optimisation” (Communications Chemistry, 2025).

Holding throughout (test): log2 ratio of Biotin-Ahx-Ub-VS probe labelling (fragment/DMSO); higher = less target engagement (more negative = stronger competition), active = hit call of the paper (q ≤ 0.05, log2 ratio ≤ -1)
Holding throughout (conditions): compound concentration: 200 uM; treatment time: 3 h

In assay [1] the target is T1, OTUD6B (UniProt Q8N6M0).
T1 sequence (whole entry): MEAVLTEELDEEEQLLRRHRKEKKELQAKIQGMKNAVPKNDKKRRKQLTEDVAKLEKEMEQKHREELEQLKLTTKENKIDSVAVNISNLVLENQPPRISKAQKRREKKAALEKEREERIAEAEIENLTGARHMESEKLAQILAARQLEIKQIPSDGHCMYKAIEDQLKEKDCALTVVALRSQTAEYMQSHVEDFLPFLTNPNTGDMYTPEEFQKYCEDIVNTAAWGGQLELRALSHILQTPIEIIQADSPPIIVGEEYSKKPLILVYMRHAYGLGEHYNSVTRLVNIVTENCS
The method in brief: (§1)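 Labelled DUBs were enriched with NeutrAvidin, digested with LysC and trypsin, and run by diaPASEF LC-MS/MS. The labelling used Biotin-Ahx-Ub-VS at 0.5 µM final for 1 h on HEK293T lysate (495 µg per sample) previously treated in triplicate with fragment at 200 µM or vehicle for 3 h. Values are average log2 fragment/vehicle ratios by unpaired t-test on global-median-normalised Spectronaut quantities of proteins with ≥2 unique peptides.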

Assay [2] concerns the target T2, OTUD7B (UniProt Q6GQQ9).
T2 sequence (whole entry): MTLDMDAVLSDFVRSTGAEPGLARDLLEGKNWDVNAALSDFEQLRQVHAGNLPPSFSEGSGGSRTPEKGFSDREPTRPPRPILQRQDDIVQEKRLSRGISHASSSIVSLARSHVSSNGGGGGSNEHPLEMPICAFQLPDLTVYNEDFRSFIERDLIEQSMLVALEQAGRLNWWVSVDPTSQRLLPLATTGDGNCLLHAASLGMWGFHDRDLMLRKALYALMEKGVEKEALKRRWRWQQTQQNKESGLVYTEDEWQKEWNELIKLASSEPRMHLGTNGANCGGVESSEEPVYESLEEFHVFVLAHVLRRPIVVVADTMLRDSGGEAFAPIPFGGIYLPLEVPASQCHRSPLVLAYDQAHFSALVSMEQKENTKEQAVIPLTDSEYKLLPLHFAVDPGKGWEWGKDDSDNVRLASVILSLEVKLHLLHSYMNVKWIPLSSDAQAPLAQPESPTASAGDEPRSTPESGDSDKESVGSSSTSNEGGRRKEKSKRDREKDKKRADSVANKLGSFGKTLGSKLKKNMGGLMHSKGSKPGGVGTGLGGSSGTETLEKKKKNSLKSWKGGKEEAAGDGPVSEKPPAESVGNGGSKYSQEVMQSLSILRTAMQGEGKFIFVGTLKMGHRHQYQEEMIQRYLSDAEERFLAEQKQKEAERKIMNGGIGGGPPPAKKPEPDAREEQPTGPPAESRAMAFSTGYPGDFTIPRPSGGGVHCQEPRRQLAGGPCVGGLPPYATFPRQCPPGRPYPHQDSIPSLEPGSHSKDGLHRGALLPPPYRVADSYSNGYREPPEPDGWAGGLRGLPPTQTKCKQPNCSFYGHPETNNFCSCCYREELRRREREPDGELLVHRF
The method in brief:
as §1

For assay [3], the target named is PRPF8 (UniProt Q6P2Q9). The method in brief: as §1
Assay [4] has as its target T3, PSMD7 (UniProt P51665).
T3 sequence (whole entry): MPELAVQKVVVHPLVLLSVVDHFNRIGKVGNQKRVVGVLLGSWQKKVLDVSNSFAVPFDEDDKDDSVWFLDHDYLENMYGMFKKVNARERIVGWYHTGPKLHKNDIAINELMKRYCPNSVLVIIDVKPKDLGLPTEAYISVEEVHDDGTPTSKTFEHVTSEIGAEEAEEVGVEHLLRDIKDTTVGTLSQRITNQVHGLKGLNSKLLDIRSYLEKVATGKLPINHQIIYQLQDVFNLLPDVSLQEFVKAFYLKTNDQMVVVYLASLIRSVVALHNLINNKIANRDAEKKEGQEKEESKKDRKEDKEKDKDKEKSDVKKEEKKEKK
An outline of the steps:
as §1

In assay [5] the target is UCHL1 (UniProt P09936). An outline of the steps: as §1
In assay [6] the target is T4, UCHL3 (UniProt P15374).
T4 sequence (whole entry): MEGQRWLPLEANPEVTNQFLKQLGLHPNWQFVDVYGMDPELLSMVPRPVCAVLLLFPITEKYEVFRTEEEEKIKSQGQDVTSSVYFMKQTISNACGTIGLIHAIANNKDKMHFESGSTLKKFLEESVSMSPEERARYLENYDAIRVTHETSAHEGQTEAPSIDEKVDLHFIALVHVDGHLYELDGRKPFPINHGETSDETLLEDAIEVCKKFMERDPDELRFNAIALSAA
An outline of the steps: as §1

The target in assay [7] is T5, UCHL5 (UniProt Q9Y5K5).
T5 sequence (whole entry): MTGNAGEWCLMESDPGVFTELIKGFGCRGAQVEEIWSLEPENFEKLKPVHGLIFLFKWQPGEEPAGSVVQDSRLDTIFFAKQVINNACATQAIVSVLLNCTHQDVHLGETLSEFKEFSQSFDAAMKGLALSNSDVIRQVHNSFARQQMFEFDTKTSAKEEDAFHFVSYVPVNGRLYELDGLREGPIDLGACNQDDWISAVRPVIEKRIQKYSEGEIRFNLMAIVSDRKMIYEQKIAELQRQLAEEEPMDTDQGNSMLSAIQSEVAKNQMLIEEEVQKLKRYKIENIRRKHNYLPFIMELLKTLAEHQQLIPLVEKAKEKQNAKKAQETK
An outline of the steps:
as §1

For assay [8], the target named is USP10 (UniProt Q14694). An outline of the steps:
as §1

For assay [9], the target named is T6, USP15 (UniProt Q9Y4E8).
T6 sequence (whole entry): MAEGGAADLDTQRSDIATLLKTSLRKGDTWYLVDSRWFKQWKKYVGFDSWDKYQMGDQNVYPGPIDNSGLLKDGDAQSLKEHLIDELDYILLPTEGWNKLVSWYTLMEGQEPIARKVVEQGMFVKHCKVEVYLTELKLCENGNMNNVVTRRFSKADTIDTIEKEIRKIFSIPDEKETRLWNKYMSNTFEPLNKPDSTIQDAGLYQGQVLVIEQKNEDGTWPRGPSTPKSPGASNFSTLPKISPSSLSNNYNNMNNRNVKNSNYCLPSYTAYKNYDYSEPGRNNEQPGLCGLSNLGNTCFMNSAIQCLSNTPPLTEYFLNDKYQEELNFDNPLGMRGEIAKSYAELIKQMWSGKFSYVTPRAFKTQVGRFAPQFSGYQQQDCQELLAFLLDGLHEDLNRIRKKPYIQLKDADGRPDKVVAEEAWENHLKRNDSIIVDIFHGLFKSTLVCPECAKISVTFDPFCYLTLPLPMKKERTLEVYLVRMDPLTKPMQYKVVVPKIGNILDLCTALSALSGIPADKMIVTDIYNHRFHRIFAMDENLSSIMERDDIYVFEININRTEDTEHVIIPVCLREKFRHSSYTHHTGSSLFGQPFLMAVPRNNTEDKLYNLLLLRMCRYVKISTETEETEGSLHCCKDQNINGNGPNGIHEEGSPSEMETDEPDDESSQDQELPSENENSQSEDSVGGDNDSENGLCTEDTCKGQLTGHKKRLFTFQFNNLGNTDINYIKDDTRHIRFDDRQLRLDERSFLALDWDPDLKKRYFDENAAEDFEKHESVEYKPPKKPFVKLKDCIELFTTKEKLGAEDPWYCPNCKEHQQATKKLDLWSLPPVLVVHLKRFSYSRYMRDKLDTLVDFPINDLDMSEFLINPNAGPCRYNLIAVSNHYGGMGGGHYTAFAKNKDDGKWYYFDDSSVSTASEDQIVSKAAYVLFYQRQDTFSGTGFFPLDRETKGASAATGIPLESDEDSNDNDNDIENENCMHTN
The method in brief: as §1

Values without a mark were called inactive.

Chain of UCHL1 (P09936 whole entry, looked up): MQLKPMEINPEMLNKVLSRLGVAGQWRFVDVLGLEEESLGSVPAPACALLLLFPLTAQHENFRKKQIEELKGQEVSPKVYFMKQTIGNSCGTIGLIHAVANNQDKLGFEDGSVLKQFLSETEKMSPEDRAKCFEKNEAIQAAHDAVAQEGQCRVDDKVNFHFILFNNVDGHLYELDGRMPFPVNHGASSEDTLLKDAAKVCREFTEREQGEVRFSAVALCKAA
Chain of USP10 (Q14694 whole entry): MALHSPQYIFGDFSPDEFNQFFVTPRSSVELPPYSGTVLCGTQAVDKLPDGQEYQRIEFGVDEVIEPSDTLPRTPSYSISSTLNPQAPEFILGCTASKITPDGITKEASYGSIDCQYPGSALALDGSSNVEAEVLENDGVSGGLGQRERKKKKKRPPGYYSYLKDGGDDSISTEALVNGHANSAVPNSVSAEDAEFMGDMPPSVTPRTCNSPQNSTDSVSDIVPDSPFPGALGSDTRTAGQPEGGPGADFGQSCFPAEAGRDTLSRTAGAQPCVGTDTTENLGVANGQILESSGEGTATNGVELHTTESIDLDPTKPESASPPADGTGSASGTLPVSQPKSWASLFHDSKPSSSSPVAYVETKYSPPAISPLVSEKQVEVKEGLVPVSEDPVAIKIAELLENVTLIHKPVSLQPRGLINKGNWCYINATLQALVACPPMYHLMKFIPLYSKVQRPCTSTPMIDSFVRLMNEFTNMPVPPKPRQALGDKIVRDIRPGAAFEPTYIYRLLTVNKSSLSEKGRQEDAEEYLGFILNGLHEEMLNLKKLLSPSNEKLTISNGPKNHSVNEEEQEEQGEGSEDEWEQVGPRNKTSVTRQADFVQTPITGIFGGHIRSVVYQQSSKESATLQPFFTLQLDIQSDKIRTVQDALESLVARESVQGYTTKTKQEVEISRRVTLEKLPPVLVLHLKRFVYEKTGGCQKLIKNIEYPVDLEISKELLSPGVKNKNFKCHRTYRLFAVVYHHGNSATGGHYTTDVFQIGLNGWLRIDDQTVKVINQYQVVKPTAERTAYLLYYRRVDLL

In the case of `O=C(CCl)Nc1nc(-c2cccs2)cs1`, the “log2 ratio of Biotin-Ahx-Ub-VS probe labelling” value in [1] is -0.434; in assay [2] it was -0.695; in assay [3], 0.14; in assay [4], -0.0595; in assay [5] it was -1.45 (active); in [6], 0.426. For the same compound, the “log2 ratio of Biotin-Ahx-Ub-VS probe labelling” value was -2.61 (active) in [7], -0.0951 in assay [8] and -0.354 in assay [9].
